The source of these data is PubChem BioAssay (NCATS).

Results filed as inconclusive are left out. Unmarked numbers belong to inactive results. The source made the active and inactive calls. Calls come from the whole dose curve; as a rule, active = well fitted inhibition curve with a large enough effect; inconclusive = small, poorly fitted or top-dose-only effect; inactive = no such curve, though single readings can be large or run the other way.
% is set by controls: 0 for no effect and ±100 for the full control effect; potency is the fitted concentration of half-maximal effect.

The assay has as its system Zika virus NS2B-NS3 protease (linked construct). As to the kind of experiment: Primary screen NINDS Rhodamine qHTS for Zika virus inhibitors (AID 1347160). Note: nearly all actives have a fitted effect of over 55% in size. Particulars: purified NS2B-NS3 protease, Rhodamine110 substrate fluorescence; series mostly up to 57.1 µM; activity change, negative = inhibition: at the top concentration. The method in brief:
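Purified linked NS2B-NS3 protease (NS2B hydrophilic domain joined to NS3 protease by flexible linker), 25 nM in 10 mM Tris-HCl pH 8.0, 0.01% Tween 20. Compounds titrated, 15 min preincubation at room temperature; 1.5 microM Rhodamine110 substrate, FITC fluorescence change over 15 min.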
For `C/C=C/c1ccc(O[C@@H]2O[C@H](CO)[C@@H](O)[C@H](O)[C@H]2O)c(OC)c1`, the “activity change, negative = inhibition” value is -12.2% [at 33.1 µM].

Turning to `O=C(/C=C/c1ccc(O)cc1)N[C@@H](Cc1ccc(O)cc1)C(=O)O`, the “outcome” value was “inactive [at 33.1 µM]”.

`CC1CC(O)/C=C/C(O)C(O)CC(=O)Cc2c(Cl)c(O)cc(O)c2C(=O)O1` (stereo not given): the “activity change, negative = inhibition” value is -12.2% [at 33.1 µM].

On to `C=C1C(=O)OC2/C=C(\CO)CC/C=C(\C=O)CC(OC(=O)CC(C)C)C12` (stereo not given), for which the “activity change, negative = inhibition” value was 7.51% [at 33.1 µM].

In the case of `CCC[C@@H]1O[C@@H]2C[C@H]3[C@@H]4CCC5=CC(=O)C=C[C@]5(C)[C@H]4[C@@H](O)C[C@]3(C)[C@]2(C(=O)CO)O1`, the “activity change, negative = inhibition” value is -0.269%.

`C=C1CCC2C(C)(C(=O)O)CCCC2(C)C1CCC(C)CC(=O)O` (stereo not given): the “activity change, negative = inhibition” value is -15.5% [at 33.1 µM].

For the molecule `OC[C@H]1O[C@@H](O[C@H]2[C@H](OCCc3ccccc3)O[C@H](CO)[C@@H](O)[C@@H]2O)[C@H](O)[C@@H](O)[C@@H]1O`, the “activity change, negative = inhibition” value was -17.3% [at 33.1 µM].

Consider `CCOCc1cc(OC)c(-c2ccc(C[C@H](NC(=O)c3c(F)cccc3F)C(=O)O)cc2)c(OC)c1`, for which the “activity change, negative = inhibition” value is 11%.

`COc1ccc(/C=C/C(=O)O[C@@H]2[C@@H](O)[C@H](C)O[C@@H](O[C@H]3[C@@H]4C=CO[C@@H](O[C@H]5O[C@@H](CO)[C@H](O)[C@@H](O)[C@@H]5O)[C@@H]4[C@@]4(CO)O[C@@H]34)[C@@H]2OC(C)=O)cc1`: the “activity change, negative = inhibition” value is -7.47% [at 15.1 µM].

On to `C=CCC1=C[C@]2(OC)[C@H](C)[C@@H](c3ccc(O)c(OC)c3)O[C@]2(OC)CC1=O`, for which the “activity change, negative = inhibition” value was -6.88% [at 33.1 µM].

Regarding `C/C=C/c1ccc2c(c1)[C@@H](C)[C@H](c1ccc(O)cc1)O2`, the “activity change, negative = inhibition” value was 2.87%.

Turning to `O=C(c1ccc2nccnc2c1)N1CCCCC1`, the outcome was inactive.

Take `COc1ccc(CCC(=O)c2c(O)cc(O)cc2O[C@@H]2O[C@H](CO)[C@@H](O)[C@H](O)[C@H]2O)cc1`: the “activity change, negative = inhibition” value was -10.7% [at 33.1 µM].

Regarding `COc1ccc(Oc2cc(C)c(-c3csc(NC(=O)c4ccncc4)n3)c(C)c2)cc1`, the “activity change, negative = inhibition” value is -5.62%.

In the case of `[N-]=[N+]=N[C@]1(CO)O[C@@H](n2ccc(=O)[nH]c2=O)[C@@H](O)[C@@H]1O`, the “activity change, negative = inhibition” value is 28%.

Consider `C=C1C(=O)O[C@H]2C1[C@H](OC(=O)/C(=C/CO)COC(=O)/C(C)=C/CO)CC(=C)[C@@H]1CC(=O)[C@@H](C)[C@@H]12` (stereo not given in full), for which the “outcome” value was “inactive [at 33.1 µM]”.

As for `C[C@@H]1O[C@@H](OC[C@H]2O[C@@H](OC(CCCCc3ccc(O)cc3)CCc3ccc(O)cc3)[C@H](O)[C@@H](O)[C@@H]2O)[C@H](O)[C@H](O)[C@H]1O` (stereo not given in full), the “activity change, negative = inhibition” value is -6.55% [at 15.1 µM].

For `Cc1cc2c(c(=O)[nH]1)OC(C(O)CC(C)C)O2` (stereo not given), the “activity change, negative = inhibition” value is -18.4%.

For the molecule `CC1=C(CCC(C)O[C@@H]2O[C@H](CO)[C@@H](O)[C@H](O)[C@H]2O)C(C)(C)CCC1=O` (stereo not given in full), the “activity change, negative = inhibition” value is -21.5% [at 33.1 µM].

Take `C=C(C(=O)O)C1CCC2(C)CCC(O)C(=C)C2C1` (stereo not given): the Potency is 8.91 µM (active).

With `C=C1C[C@]23C[C@H]1CC[C@H]2[C@]1(C)CCC[C@@](C)(C(=O)O)[C@H]1[C@@H]3C(=O)O`, the “activity change, negative = inhibition” value is -25.9% [at 33.1 µM].

Regarding `C=C(C)C(=O)OC1CC2(C)OC(=CC2=O)C(=C)CC2OC(=O)C(COC)C12` (stereo not given), the “activity change, negative = inhibition” value is -6.82% [at 33.1 µM].

As to `CC1(C)CCC2(C(=O)OC3OC(CO)C(O)C(O)C3O)CCC3(C)C(=CCC4C5(C)CCC(O)C(C)(C(=O)O)C5CCC43C)C2C1O` (stereo not given), the “activity change, negative = inhibition” value was -18.6% [at 15.1 µM].

For the molecule `Nc1ncnc2c1nc(N)n2[C@@H]1O[C@H](CO)[C@@H](O)[C@H]1O`, the “activity change, negative = inhibition” value was 22.2%.

For `OC[C@H]1O[C@@H](Oc2ccccc2)[C@H](O)[C@@H](O)[C@@H]1O`, the “activity change, negative = inhibition” value is -12.5%.

Take `CC(=O)OC1C(O)CC2(C)C(CCC(C)C23Cc2c(O)cc(CO)c(C=O)c2O3)C1(C)C` (stereo not given): the “outcome” value was “inactive [at 33.1 µM]”.

On to `CC1(C)CCCC2(C)C(C(=O)O)=CCC12` (stereo not given), for which the “activity change, negative = inhibition” value is 20.7%.

As for `CC(=O)CCC1=C(C)C(O[C@@H]2O[C@H](CO)[C@@H](O)[C@H](O)[C@H]2O)C(O)CC1(C)C` (stereo not given in full), the “activity change, negative = inhibition” value is 1.44% [at 33.1 µM].

Take `O=C1NC(Cc2ccccc2)C(=O)N2CCCC12` (stereo not given): the “activity change, negative = inhibition” value is -12.9%.

Consider `C[C@@H]1C[C@@H]2O[C@H]2/C=C\C=C\C(=O)Cc2c(Cl)c(O)cc(O)c2C(=O)O1`, for which the “activity change, negative = inhibition” value is -15.4% [at 33.1 µM].

As to `CC(=O)O[C@H]1C[C@@](O)(C(C)C)C2[C@@H](OC(=O)c3ccc(O)cc3)C[C@@]3(C)O[C@H]3C[C@]21C` (stereo not given in full), the “activity change, negative = inhibition” value is -6.41% [at 33.1 µM].

With `CC(C)C[C@H](CC(=O)NO)C(=O)N[C@H](C(=O)N[C@@H](C)C(=O)NCCN)C(C)(C)C`, the activity change, negative = inhibition is -11.4% [at 10.7 µM].

As for `CC1(C)CCCC2(C)C(CO)C(CO)=CCC12` (stereo not given), the “activity change, negative = inhibition” value is -10.6%.

Take `Cc1cc(C(N)=O)ccc1-n1c(CCC(=O)O)ccc1-c1ccc(-n2ccnc2)cc1`: the “activity change, negative = inhibition” value was -18.2%.

Consider `CC(C)c1ccc2c(c1)C(=O)CC1[C@@](C)(C(=O)O)CCC[C@]21C` (stereo not given in full), for which the “outcome” value is “inactive [at 33.1 µM]”.

On to `CC(=O)O[C@H]1CC[C@@]2(C)C(CC[C@@H](C)[C@]23Cc2c(O)cc4c(c2O3)CN([C@@H](CCC(=O)O)C(=O)O)C4=O)C1(C)C` (stereo not given in full), for which the “outcome” value was “inactive [at 33.1 µM]”.

Regarding `C/C1=C\CC[C@]2(C)O[C@@H]2[C@H](O)[C@H](C(C)C)[C@H](OC(=O)/C=C/c2ccccc2)C1`, the “activity change, negative = inhibition” value was 8.73% [at 33.1 µM].

In the case of `O=C(/C=C\c1ccc(O)cc1)N[C@@H](Cc1ccc(O)cc1)C(=O)O`, the Potency is 12.6 µM (active).

Turning to `CO[C@H]1/C=C/C=C/C=C/C[C@H](OC(=O)[C@@H](C)NC(=O)C2CCCCC2)[C@H](C)[C@@H](O)/C(C)=C/CCc2cc(O)cc(c2)NC(=O)C1`, the “activity change, negative = inhibition” value was -15.5% [at 15.1 µM].

As to `COc1ccc(/C=C/C(=O)O[C@@H]2[C@@H](O)[C@@H](O)[C@H](O[C@@H]3C=C(CO)[C@H]4[C@H](O[C@@H]5O[C@H](CO)[C@@H](O)[C@H](O)[C@H]5O)OC=C[C@H]43)O[C@H]2C)cc1O`, the “activity change, negative = inhibition” value was -21.6% [at 15.1 µM].
